Results from the antibiotic and cytotoxicity screens of Wong et al. (2023).
Out of some 39,000 compounds screened, about 1,500 (3.8%) were called active. The full list was thinned out, with actives kept by preference.

Test system: HSkMC (human skeletal muscle cells)
Assay: cytotoxicity call (relative viability < 0.9)
Conditions: 10 µM

SMILES	cytotoxicity call
CN1C(=O)c2cc(NC(=O)C3CCOCC3)ccc2OC[C@@H]2O[C@@H](CC(=O)NCc3ccccc3F)CC[C@H]21	inactive
COc1cccc(C#Cc2ccc3c(c2)O[C@@H](CN(C)C(=O)c2ccccn2)[C@H](C)CN([C@@H](C)CO)S3(=O)=O)c1	inactive
Cc1noc(C)c1S(=O)(=O)N(C)C[C@H]1Oc2ccc(NC(=O)Cc3cn(C)c4ccccc34)cc2CC(=O)N([C@H](C)CO)C[C@H]1C	inactive
C[C@@H]1CN([C@H](C)CO)S(=O)(=O)c2ccc(C#CC3CCCC3)cc2O[C@H]1CN(C)C(=O)Cc1ccncc1	inactive
C[C@@H]1CN([C@@H](C)CO)C(=O)c2cccc(NS(=O)(=O)c3ccc(F)cc3)c2O[C@H]1CN(C)S(=O)(=O)c1ccc(F)cc1	inactive
O=C(C[C@@H]1CC=CC[C@@H](NC(=O)OCC2c3ccccc3-c3ccccc32)C(=O)OC[C@H](Cc2ccccc2)NC1=O)N[C@H](CO)Cc1ccccc1	inactive
COc1ccc(S(=O)(=O)N(C)C[C@H]2OCCCC[C@H](C)Oc3ccc(NC(=O)C4CCCCC4)cc3C(=O)N([C@H](C)CO)C[C@H]2C)cc1	inactive
C[C@@H]1CN([C@H](C)CO)C(=O)Cc2cc(NC(=O)Cc3cn(C)c4ccccc34)ccc2O[C@H]1CN(C)C(=O)Nc1ccc(C(F)(F)F)cc1	inactive
O=C1NC[C@@H](c2ccccc2)OC(=O)[C@H](Cc2ccc(F)cc2)CCC=CC[C@@H]1CC(=O)N(CCO)Cc1ccccc1	inactive
C[C@@H]1CN([C@H](C)CO)C(=O)c2cc(NC(=O)Nc3cccc4ccccc34)ccc2O[C@H]1CN(C)Cc1ccc(C(=O)O)cc1	inactive
Cc1cnc(Nc2ccc(F)cc2Cl)nc1-c1c[nH]c(C(=O)N[C@H](CO)c2cccc(Cl)c2)c1	active
C[C@@H]1CN([C@@H](C)CO)C(=O)c2cc(NC(=O)Nc3ccc4c(c3)OCO4)ccc2O[C@@H](C)CCCCO[C@@H]1CN(C)S(=O)(=O)c1cccs1	inactive
C1CCN2CC3CC(CN4CCCCC34)C2C1.O=S(=O)(O)O (configuration not stated)	inactive
Nc1ncnc2c1ncn2C1OC(CO)C(O)C1O (configuration not stated)	inactive
C[C@H]1CN([C@@H](C)CO)C(=O)c2cc(Br)cnc2O[C@@H]1CN(C)S(C)(=O)=O	inactive
C[C@@H]1CN([C@H](C)CO)C(=O)Cc2cc(NC(=O)Nc3ccc(C(F)(F)F)cc3)ccc2O[C@H]1CN(C)Cc1ccc(-c2ccccc2)cc1	active
Cc1ccc(F)cc1NC(=O)[C@@H](C)N	inactive
C[C@@H]1CN([C@H](C)CO)C(=O)c2cccc(NC(=O)Nc3ccc(C(F)(F)F)cc3)c2O[C@@H]1CN(C)C(=O)Nc1ccc(F)cc1	inactive
C[C@@H]1CN([C@@H](C)CO)C(=O)c2cc(NC(=O)Nc3ccc(F)cc3)ccc2O[C@H]1CN(C)S(=O)(=O)c1cn(C)cn1	inactive
C[C@@H]1CN([C@H](C)CO)C(=O)Cc2cc(NC(=O)C3CCCCC3)ccc2O[C@H]1CN(C)C(=O)Nc1ccc(C(F)(F)F)cc1	inactive
